The nature of the assay: NCI Yeast Anticancer Drug Screen. Data for the rad14 strain (AID 159).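 Note: 0% = growth of vehicle-treated control cultures.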 The conditions noted are these: S. cerevisiae rad14 strain growth inhibition, stronger effect = higher value. On the procedure: Growth inhibition of yeast strains with defined genetic alterations is measured as a screen for potential anti-cancer activity. Selected strains with alterations in DNA damage repair or cell cycle control were exposed to compounds and growth inhibition was measured relative to vehicle treated controls. The strain used in this assay is rad14

Drawing on PubChem BioAssay (NCI), this text covers growth inhibition for eight compounds.

About 79,000 compounds went through this panel and 15% of them were active in at least one assay; those are over-represented in the sample as a whole. Unmarked numbers belong to inactive results. The source made the active and inactive calls. Cut-off read from the data, not from the text of the source: active = growth inhibition above about 70%; inactive = the rest.

For `Cc1c(C2=C(Br)C(=O)N(C)C2=O)c(=O)n(C)c(=O)n1C`, the growth inhibition is 5% (at 1.2 µM); 13% (at 3.7 µM); 28% (at 11.0 µM); 47% (at 33.0 µM); 91% (active) (at 100.0 µM).
For `Cc1ccc(S(=O)(=O)Oc2cc(Cl)c(Cl)cc2Cl)cc1` the same measures were -4%, 4%, 2%, -7% and 2%.
As for `FC(F)(F)c1cc(NC(=S)N2c3ccccc3-n3cccc3C2c2cccnc2)cc(C(F)(F)F)c1` (stereo not given), the growth inhibition was 2% (at 1.2 µM); 0% (at 3.7 µM); -1% (at 11.0 µM); -3% (at 33.0 µM); -5% (at 100.0 µM).
For `O=C(c1ccc(Cl)cc1Cl)C(Cl)Cl` the same measures were -17%, -25%, -15%, 53% and 98% (active).
For `CC(C(=O)N1C(=O)N(C(=O)[C@H](C)C(O)c2ccccc2)[C@H](c2ccccc2)[C@H]1c1ccccc1)[C@@H](O)c1ccccc1` (stereo not given in full) the same measures were -7%, -12%, 1%, 15% and 36%.
The matching figures for `c1ccc2c(c1)-c1nc3ccccc3cc1C2N1CCOCC1` (stereo not given): 0%, 0%, -1%, -4% and 21%.
In the case of `O=C([O][Sn]([O]C(=O)c1ccccc1)([c]1ccccc1)[c]1ccccc1)c1ccccc1`, the growth inhibition runs as follows: (at 1.2 µM) 32%; (at 3.7 µM) 23%; (at 11.0 µM) 30%; (at 33.0 µM) 35%; (at 100.0 µM) 82% (active).
The matching figures for `CCCCc1cc(O)ccc1O`: 2%, 3%, 18%, 31% and 35%.
